# Measured values as given in PubChem BioAssay.
# Where “and” joins values, the source holds several entries; their conditions need not be identical. Equal entries are not always repeated. Calls of active or inactive are those of the source. Rule as the data show it, unless noted: active = inhibition above about 80%; inactive = the rest.
# Assays:
# [1] = LFS_MB_P medulloblastoma growth inhibition, cell-based, chromothripsis tumors, cisplatin or BGB combos (AID 1671449); conditions: LFS_MB_P medulloblastoma cells;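 also: cells exposed for 96 hours; 0% = vehicle DMSO and 100% = killing by high DMSO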
# [2] = HDN33 neuroblastoma growth inhibition, cell-based, chromothripsis tumors, cisplatin or BGB combos (AID 1671450); conditions: HDN33 neuroblastoma cells, stronger effect = higher value;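 also: cells exposed to compound for four days; 0% = vehicle DMSO and 100% = cell killing by high DMSO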
# [3] = ICB984 medulloblastoma cell growth inhibition, synergistic combos for chromothripsis tumors, cisplatin or BGB combos (AID 1671451; call rule not given here;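 also: cells exposed for 96 hours before readout; 0% = vehicle DMSO and 100% = killing by high DMSO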); conditions: ICB984 medulloblastoma cells, drug combinations, stronger effect = higher value
# [4] = LFS_MB_1R medulloblastoma cell growth inhibition, synergistic combos for chromothripsis tumors, cisplatin or BGB combos (AID 1671452); conditions: LFS_MB_1R medulloblastoma cells, stronger effect = higher value;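 also: cells exposed for 96 hours before readout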
# [5] = HTB85 osteosarcoma cell growth inhibition, synergistic combos for chromothripsis tumors, BGB or cisplatin IC20 combos (AID 1671453); conditions: HTB85 osteosarcoma cells, drug combinations, stronger effect = higher value;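 also: cells exposed for 96 hours before readout; 0% = vehicle DMSO and 100% = high DMSO killing control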
# [6] = CRL2098 osteosarcoma cell growth inhibition, synergistic combos for chromothripsis tumors, BGB or cisplatin IC20 combos (AID 1671454); conditions: CRL2098 osteosarcoma cells, drug combinations, stronger effect = higher value;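 also: cells exposed for 96 h before readout; 0% = vehicle DMSO and 100% = killing by high DMSO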
# [7] = HD-MB03 medulloblastoma cell growth inhibition, synergistic combos for chromothripsis tumors, BGB or cisplatin IC20 combos (AID 1671455; in the data active = inhibition above about 83%;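 also: 0% = vehicle DMSO and 100% = high DMSO as cytotoxic control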); conditions: HD-MB03 medulloblastoma cells, stronger effect = higher value
# [8] = UWB1.289 ovarian carcinoma cell growth inhibition, synergistic combos for chromothripsis tumors, BGB or cisplatin combos (AID 1671456); conditions: UWB1.289 ovarian carcinoma cells, stronger effect = higher value;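 also: cells exposed to compound for four days; 0% = vehicle DMSO and 100% = killing by high DMSO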
# [9] = LFS_MB_2R medulloblastoma cell growth inhibition, synergistic combos for chromothripsis tumors, cisplatin combos (AID 1671457); conditions: LFS_MB_2R medulloblastoma cells, stronger effect = higher value;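 also: cells exposed to compound for four days before readout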
# [10] = MDA-MB-436 breast carcinoma cell growth inhibition, synergistic combos for chromothripsis tumors, BGB or cisplatin combos (AID 1671458; call rule not given here;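 also: cells exposed for 96 hours; 0% = vehicle DMSO and 100% = killing by high DMSO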); conditions: MDA-MB-436 breast carcinoma growth inhibition, drug combinations, stronger effect = higher value
# [11] = UWB1.289_BRCA1 ovarian cancer growth, cell-based, BGB or cisplatin combinations (AID 1671459); conditions: UWB1.289 BRCA1 ovarian carcinoma, drug combinations, stronger effect = higher value
# [12] = human astrocyte viability loss, single and combined drugs, cytotoxicity control for chromothriptic childhood tumor combination screen, cell-based, BGB or cisplatin IC20 combos (AID 1671460); conditions: Human astrocytes, drug combinations, stronger effect = higher value;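 also: cells exposed to compounds for 96 hours before viability readout; 0% = vehicle and 100% = killing control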
# [13] = growth inhibition of BT084 medulloblastoma cells, cell-based, ICGC_MB145, cisplatin and BGB IC40 combos (AID 1671461); conditions: drug combinations, stronger effect = higher value;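 also: cells exposed to drugs for 96 hours; 0% = vehicle DMSO and 100% = high DMSO full killing control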
# [14] = growth inhibition of RCMB18 medulloblastoma cells, cell-based, cisplatin and BGB IC40 combos (AID 1671462); conditions: stronger effect = higher value;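 also: cells exposed to compound for four days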
# [15] = growth inhibition of CRL1545 osteosarcoma cells, cell-based, cisplatin and BGB IC20 combos (AID 1671464); conditions: stronger effect = higher value;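 also: cells exposed to compound for 96 hours before readout; 0% = vehicle DMSO and 100% = high DMSO killing control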
# [16] = at 0.5 µM, stronger effect = higher value
# [17] = measured here: combination with BGB IC20, at 0.005 µM
# [18] = measured here: combination with BGB IC40, at 0.005 µM
# [19] = measured here: combination with BGB IC40, at 0.05 µM
# [20] = measured here: combination with cisplatin, at 0.5 µM, stronger effect = higher value
# [21] = measured here: combination with cisplatin, at 5 µM, stronger effect = higher value
# [22] = measured here: with BGB IC20 combination, at 0.5 µM
# [23] = measured here: with cisplatin IC20 combination, at 0.5 µM
# [24] = measured here: 5 uM single agent, at 5 µM
# [25] = measured here: combination with cisplatin, at 0.5 µM
# [26] = measured here: combination with cisplatin, at 5 µM
# [27] = measured here: with BGB IC20, at 0.5 µM
# [28] = measured here: with BGB IC20, at 5 µM
# [29] = measured here: with cisplatin IC20, at 0.5 µM
# [30] = measured here: with cisplatin IC20, at 5 µM
# [31] = measured here: combination with BGB at IC20, at 0.5 µM
# [32] = measured here: combination with cisplatin at IC20, at 0.5 µM
# [33] = measured here: combo with BGB at IC20, at 0.5 µM
# [34] = measured here: combo with cisplatin at IC20, at 0.5 µM
# [35] = measured here: inhibition with BGB combination, at 0.05 µM
# [36] = measured here: inhibition with cisplatin combination, at 0.05 µM
# [37] = measured here: BGB combination, at 0.5 µM
# [38] = measured here: BGB combination, at 5 µM
# [39] = measured here: cisplatin combination, at 0.5 µM
# [40] = measured here: cisplatin combination, at 5 µM
# [41] = BGB combination, concentration series, at 5 µM
# [42] = cisplatin combination, concentration series, at 5 µM
# [43] = measured here: combo with BGB IC20, at 0.5 µM
# [44] = measured here: combo with cisplatin IC20, at 0.5 µM
# [45] = cisplatin combination, at 0.5 µM
# [46] = measured here: BGB IC40 combination 0.05 uM, at 0.05 µM
# [47] = measured here: BGB IC40 combination, at 0.05 µM
smiles,measurement,setting,value
CNc1cc(-c2cccc(Cl)c2Cl)nc(N)n1,inhibition,[1]; [16],-8.18% (inactive) and -26.7% (inactive)
same,inhibition,[1]; [17],12.7% and 6.36%
same,inhibition,[1]; [18],-26.9% and -34.5%
same,inhibition,[1]; [19],-17.6% and -7.49%
same,inhibition,[1]; [20],-22.4% and -20%
same,inhibition,[1]; [21],-7.76% and -6.35%
same,inhibition,"[2]; BGB combo, at 5 µM",48.2% and 55.5%
same,inhibition,[2]; at 0.5 µM,-17.8% (inactive) and -6.13% (inactive)
same,inhibition,"[2]; cisplatin combo, at 5 µM",48.9% and 48.7%
same,inhibition,[2]; [22],-27.7% and -11%
same,inhibition,[2]; [23],-24.8% and -0.815%
same,inhibition,"[2]; single agent, at 5 µM",76.2% and 85.6%
same,inhibition,"[3]; BGB IC20 combo, at 0.005 µM",-21.8% and -29.5%
same,inhibition,"[3]; BGB IC40 combo, at 0.005 µM",-56.1% and -31.8%
same,inhibition,"[3]; BGB IC40 combo, at 0.05 µM",-22.7% and -34.1%
same,inhibition,[3]; at 0.5 µM,-44.2% (inactive) and -25.3% (inactive)
same,inhibition,"[3]; cisplatin combo, at 0.05 µM",-27.5% and -41.1%
same,inhibition,"[3]; cisplatin combo, at 0.5 µM",-72.1% and -45.6%
same,inhibition,"[3]; cisplatin combo, at 5 µM",-47.7% and -22.7%
same,inhibition,[3]; [24],-10.2% and -10.7%
same,inhibition,[4]; at 0.5 µM,-34.6% (inactive) and -4.83% (inactive)
same,inhibition,[4]; [19],-68.3% and -4.85%
same,inhibition,[4]; [25],-61.7% and -26.6%
same,inhibition,[4]; [26],-37.7% and -6.6%
same,inhibition,[5]; at 0.5 µM,-10% (inactive) and -11.4% (inactive)
same,inhibition,[5]; [27],-16.2% and -6.99%
same,inhibition,[5]; [28],35.9% and 44.4%
same,inhibition,[5]; [29],-19.3% and -24.6%
same,inhibition,[5]; [30],46.5% and 52.3%
same,inhibition,"[5]; single agent, at 5 µM",86.8% and 87.8%
same,inhibition,[6]; at 0.5 µM,-44.3% (inactive) and -58.9% (inactive)
same,inhibition,[6]; [31],-56.3% and -39.2%
same,inhibition,[6]; [32],-66.3% and -96.2%
same,inhibition,[7]; at 0.5 µM,7.62% (inactive) and 7.36% (inactive)
same,inhibition,[7]; [33],6.39% and 25.3%
same,inhibition,[7]; [34],10.3% and -5.76%
same,inhibition,[8]; at 0.5 µM,-17.7% (inactive) and -11.8% (inactive)
same,inhibition,[8]; [35],-38.9% and -10.5%
same,inhibition,[8]; [36],-22.8% and -21.6%
same,inhibition,[9]; at 0.5 µM,-20.6% (inactive) and -7.54% (inactive)
same,inhibition,[9]; [25],-10.7% and -19.4%
same,inhibition,[9]; [26],-1.17% and -0.403%
same,inhibition,[10]; at 0.5 µM,-4.77% (inactive) and 5.99% (inactive)
same,inhibition,[10]; [37],-12.3% and -2.46%
same,inhibition,[10]; [38],12% and 36.8%
same,inhibition,[10]; [39],-5.91% and 6.1%
same,inhibition,[10]; [40],53.8% and 59%
same,inhibition,[11]; [41],25.6% and 35%
same,inhibition,[11]; at 0.5 µM,-10.5% (inactive) and -13.3% (inactive)
same,inhibition,[11]; [42],31% and 30.9%
same,inhibition,[12]; at 0.5 µM,-0.46% (inactive) and -4.98% (inactive)
same,inhibition,[12]; [43],-4.03% and -6.91%
same,inhibition,[12]; [44],5.16% and -6.91%
same,inhibition,[13]; at 0.5 µM,-12.1% (inactive) and 5.54% (inactive)
same,inhibition,[13]; [45],-10.6% and -1.11%
same,inhibition,"[13]; cisplatin combination, at 5 µM",8.87% and -169%
same,inhibition,[13]; [46],37% and -7.52%
same,inhibition,"[13]; single agent, at 5 µM",37.7% and 19.1%
same,inhibition,[14]; at 0.5 µM,-17.1% (inactive) and -8.27% (inactive)
same,inhibition,"[14]; cisplatin combo, at 5 µM",-4.48% and -9.87%
same,inhibition,[14]; [47],-4.59% and 4.5%
same,inhibition,[14]; [25],-16.3% and -34.1%
same,inhibition,"[14]; single agent, at 5 µM",-7.05% and 22%
same,inhibition,[15]; at 0.5 µM,-60.9% (inactive) and -11.4% (inactive)
same,inhibition,[15]; [22],-68.8% and -40.3%
same,inhibition,[15]; [23],-56.9% and 1.42%
same,inhibition,"[15]; single agent, at 0.05 µM",-40.9% and -9.94%
same,inhibition,"[15]; single agent, at 5 µM",58.9% and 60.8%
CCC(Sc1nnc2c3ccccc3n(CC)c2n1)C(=O)Nc1ccccc1OC (stereo unspecified),inhibition,[1]; [16],-17.9% (inactive)
same,inhibition,[1]; [17],-26%
same,inhibition,[1]; [18],87.7%
same,inhibition,[1]; [19],-14.4%
same,inhibition,[1]; [20],-20.5%
same,inhibition,[1]; [21],-38.2%
same,inhibition,"[2]; BGB combo, at 5 µM",-25%
same,inhibition,[2]; at 0.5 µM,-10.1% (inactive)
same,inhibition,"[2]; cisplatin combo, at 5 µM",7.7%
same,inhibition,[2]; [22],-15.6%
same,inhibition,[2]; [23],-11.8%
same,inhibition,"[2]; single agent, at 5 µM",1.35%
same,inhibition,"[3]; BGB IC20 combo, at 0.005 µM",-20.7%
same,inhibition,"[3]; BGB IC40 combo, at 0.005 µM",-12.8%
same,inhibition,"[3]; BGB IC40 combo, at 0.05 µM",-32.4%
same,inhibition,[3]; at 0.5 µM,-26.1% (inactive)
same,inhibition,"[3]; cisplatin combo, at 0.05 µM",-39.2%
same,inhibition,"[3]; cisplatin combo, at 0.5 µM",-34.7%
same,inhibition,"[3]; cisplatin combo, at 5 µM",-6.65%
same,inhibition,[3]; [24],-26%
same,inhibition,[4]; at 0.5 µM,-22.8% (inactive)
same,inhibition,[4]; [19],-32%
same,inhibition,[4]; [25],-18.6%
same,inhibition,[4]; [26],-34.1%
same,inhibition,[5]; at 0.5 µM,0.76% (inactive)
same,inhibition,[5]; [27],6.64%
same,inhibition,[5]; [28],-8.08%
same,inhibition,[5]; [29],-8.64%
same,inhibition,[5]; [30],-18%
same,inhibition,"[5]; single agent, at 5 µM",3.91%
same,inhibition,[6]; at 0.5 µM,-23.4% (inactive)
same,inhibition,[6]; [31],-38.3%
same,inhibition,[6]; [32],-32%
same,inhibition,[7]; at 0.5 µM,-13.9% (inactive)
same,inhibition,[7]; [33],-20.2%
same,inhibition,[7]; [34],-12.1%
same,inhibition,[8]; at 0.5 µM,1.85% (inactive)
same,inhibition,[8]; [35],-11.2%
same,inhibition,[8]; [36],-1.41%
same,inhibition,[9]; at 0.5 µM,-23.8% (inactive)
same,inhibition,[9]; [25],-34.2%
same,inhibition,[9]; [26],-45.7%
same,inhibition,[10]; at 0.5 µM,-18.3% (inactive)
same,inhibition,[10]; [37],-16.3%
same,inhibition,[10]; [38],-14.5%
same,inhibition,[10]; [39],-37.5%
same,inhibition,[10]; [40],-22%
same,inhibition,[11]; [41],-8.24%
same,inhibition,[11]; at 0.5 µM,0.44% (inactive)
same,inhibition,[11]; [42],11.1%
same,inhibition,[12]; at 0.5 µM,10.6% (inactive)
same,inhibition,[12]; [43],14.7%
same,inhibition,[12]; [44],10.3%
same,inhibition,[13]; at 0.5 µM,-2.76% (inactive)
same,inhibition,[13]; [45],-8.44%
same,inhibition,"[13]; cisplatin combination, at 5 µM",-148%
same,inhibition,[13]; [46],-28.4%
same,inhibition,"[13]; single agent, at 5 µM",-15.3%
same,inhibition,[14]; at 0.5 µM,-9.8% (inactive)
same,inhibition,"[14]; cisplatin combo, at 5 µM",-1.17%
same,inhibition,[14]; [47],-28%
same,inhibition,[14]; [25],-27.5%
same,inhibition,"[14]; single agent, at 5 µM",-2.94%
same,inhibition,[15]; at 0.5 µM,-6.26% (inactive)
same,inhibition,[15]; [22],3.68%
same,inhibition,[15]; [23],-13%
same,inhibition,"[15]; single agent, at 0.05 µM",-16.5%
same,inhibition,"[15]; single agent, at 5 µM",1.47%
